The whole screen tested about 39,000 compounds, of which about 3,300 (8.5%) were called active. The entries come from a sample that favours actives as a whole.
What follows are compounds tested on HepG2 (assay: cytotoxicity call (relative viability < 0.9)). Conditions: 10 µM.

SMILES | cytotoxicity call
C=CCC[C@H](Cc1ccc(F)cc1)C(=O)OC[C@@H](Cc1c[nH]c2ccccc12)NC(=O)[C@@H](CC=C)CC(=O)N[C@@H](CO)Cc1ccccc1 | inactive
COc1ccc(S(=O)(=O)Nc2ccc3c(c2)CC(=O)N([C@@H](C)CO)C[C@@H](C)[C@H](CN(C)Cc2ccc(-c4ccccc4)cc2)O3)cc1 | active
Cc1noc(C)c1S(=O)(=O)Nc1ccc2c(c1)C(=O)N([C@H](C)CO)C[C@H](C)[C@@H](CN(C)Cc1ccc(C(=O)Nc3ccccc3N)cc1)OCCCC[C@@H](C)O2 | active
C=C/C=C/[C@H]1C(=C)CN([C@H](Cc2ccc(-n3cc(COc4ccccc4/C=C(C)/C=C/C(=O)NO)nn3)cc2)C(=O)OC)[C@@H]1[C@H](O)Cc1ccccc1 | inactive
COc1ccc(C=CC(=O)O)cc1OC | inactive
Cc1cn(CCC#N)c2ccccc12 | inactive
O=C(C1=C[C@@H](c2csc3ccccc23)C[C@@H](OCc2ccc(CO)cc2)O1)N1CCN(Cc2ccc3c(c2)OCO3)CC1 | active
CO[C@H](CN(C)C(=O)C1CCOCC1)[C@@H](C)CN(C(=O)Nc1ccc(C(F)(F)F)cc1)[C@@H](C)CO | inactive
O=C(NCCn1ncc2c(=O)n(Cc3ccccc3)cnc21)c1ccc(S(=O)(=O)N2CCOCC2)cc1 | inactive
COc1ccc(S(=O)(=O)Nc2ccc3c(c2)C(=O)N([C@@H](C)CO)C[C@H](C)[C@H](CN(C)Cc2ccc4c(c2)OCO4)OCCCC[C@H](C)O3)cc1 | inactive
COc1ccc(C#Cc2ccc3c(c2)[C@H]2[C@H](CCN2C(=O)Nc2ccc(C(F)(F)F)cc2)[C@@H](CO)N3C)cc1 | inactive
C[C@H]1CN([C@@H](C)CO)C(=O)c2cccc(NC(=O)Nc3ccccc3)c2O[C@H]1CN(C)Cc1ccc(-c2ccccc2)cc1 | inactive
NC1=CC(=O)c2ccccc2C1=O | inactive
Cc1ccc(S(=O)(=O)N[C@H](C(=O)NCCn2cc(-c3cccc(/C=C/C(=O)NO)c3)nn2)C(C)C)cc1 | inactive
C[C@H]1CN([C@@H](C)CO)C(=O)c2cc(NC(=O)C3CC3)ccc2O[C@H]1CN(C)C(=O)NC1CCCCC1 | inactive
C[C@@H]1CCCCO[C@H](CN(C)Cc2ccc(C(F)(F)F)cc2)[C@@H](C)CN([C@@H](C)CO)C(=O)c2cc(NS(=O)(=O)c3ccc(Cl)cc3)ccc2O1 | active
C[C@H]1CN([C@@H](C)CO)C(=O)c2cc(NC(=O)Cc3ccccc3)ccc2O[C@H]1CN(C)S(=O)(=O)c1cn(C)cn1 | inactive
COc1ccc([Si](C)(C)[C@H]2[C@H](CCO)O[C@@]3(C(=O)N(Cc4ccc(N(C=O)c5ccccc5)cc4)c4ccccc43)[C@@H]2C)cc1 | active
CO[C@@H]1CN(C)C(=O)c2cc(NS(C)(=O)=O)ccc2OC[C@H](C)N(C(=O)C2CCCCC2)C[C@@H]1C | active
Cn1cc(S(=O)(=O)Nc2ccc3c(c2)OCCO3)c(=O)n(C)c1=O | inactive
C[C@@H]1CN([C@@H](C)CO)C(=O)c2cccc(NC(=O)Nc3ccc(C(F)(F)F)cc3)c2O[C@@H]1CN(C)CC1CCCCC1 | inactive
COC1(NC(=O)CSCC#N)C(=O)N2C(C(=O)[O-])=C(CSc3nnnn3C)CSC21.[Na+] (centres undefined) | inactive
Cc1noc(C)c1NC(=O)N(C)C[C@@H]1Oc2ccc(NC(=O)CCCN(C)C)cc2C(=O)N([C@@H](C)CO)C[C@@H]1C | inactive

Reference: the antibiotic and cytotoxicity screens of Wong et al. (2023)
